Screening data as filed in PubChem BioAssay.
AMA1 RON2 block: qHTS for Inhibitors of AMA1-RON; Towards Development of Antimalarial Drug Lead: Primary Screen | AlphaScreen AMA1-biotinylated RON2 peptide binding | Potency, µM (titrated, usually from 58.2 µM), usual class: inhibitors | 360,000 compounds, 0.2% hits; note: nearly all actives have a fitted effect of over 45% in size
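AMA1 (3D7) with his tag at 25 nM final met compounds first, then biotinylated RON2 peptide at 25 nM; detection used donor plus acceptor beads, 10 µg/mL apiece, read by AlphaScreen after 30 min at room temperature.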
Pf growth 96h: Primary qHTS for delayed death inhibitors of the malarial parasite plastid, 96 hour incubation; P. falciparum luciferase reporter growth, 96 h; Potency, µM (top dose mostly 28.7 µM), usual class: inhibitors; 320,000 compounds, 6.9% hits
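Infected RBCs, 2% Hct / 0.05% parasitemia final; luciferase-reporter P. falciparum; cpd 96 h, 37 C, 5% CO2; luciferase detection reagent; luminescence.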
Pf growth 48h: Primary qHTS for delayed death inhibitors of the malarial parasite plastid, 48 hour incubation; Potency, µM (doses to about 28.7 µM), usual class: inhibitors; P. falciparum luciferase growth in erythrocytes, 48 h; 310,000 compounds, 5.9% hits
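Growth was read as firefly luciferase luminescence after a 48 h, 37 C, 5% CO2 exposure of compounds to reporter-bearing P. falciparum cultures (0.1% parasitemia, 2% hematocrit final) in Albumax-supplemented RPMI 1640.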
VACV Venus inh: qHTS for Stage-Specific Inhibitors of Vaccinia Orthopoxvirus: Venus Reporter Primary qHTS; Vaccinia virus Venus reporter expression, fluorescence; Potency, µM (titrated, usually from 36.5 µM), most hits filed as inhibitors; 330,000 compounds, 0.46% hits; calls by dose curve; tested in A549 cells; note: nearly all actives have a fitted effect of over 30% in size
VACV mCherry inh: qHTS for Stage-Specific Inhibitors of Vaccinia Orthopoxvirus: mCherry Reporter Primary qHTS. Vaccinia virus mCherry reporter infection, fluorescence. Potency, µM (doses to about 36.5 µM), usual class: inhibitors. 310,000 compounds, 0.63% hits; calls by dose curve; tested in A549 cells; note: nearly all actives have a fitted effect of over 35% in size
Hits are given with their value; i = inactive; ? = inconclusive; nt = no result shown; [ ] = another dose, or the depositor's remark. An excerpt weighted towards active compounds, which were near 8.7% of everything screened. Unless noted, calls come from the whole dose curve; as a rule, active = well fitted curve in the direction sought with a large enough effect; inconclusive = small, poorly fitted or top-dose-only effect, or another doubt; inactive = no such curve, though single readings can be large; an effect the other way counts as inactive or inconclusive.

SMILES	AMA1 RON2 block	Pf growth 96h	Pf growth 48h	VACV Venus inh	VACV mCherry inh
CCc1ccc2nc(SCC(=O)N3CCCCC3)c(C#N)cc2c1	i	nt	nt	i	i
COc1ccc(C(c2nnnn2CC2CCCO2)N2CCN(c3ccc(F)cc3)CC2)cc1 (stereo not given)	i	8.28µM	?	i	i
Cc1c(C)c2ccc(O)c(CN3CCCC3)c2oc1=O	i	?	?	nt	nt
Cc1ccc(NC(=O)c2ccccc2SCC(=O)N2CCCC2)cc1S(=O)(=O)N(C)C	i	6.57µM	?	i	i
O=C(Cn1nnc(-c2ccc(F)cc2)n1)Nc1cccc(S(=O)(=O)N2CCCC2)c1	i	13.1µM	?	nt	nt
CCCC1(CCC)C(=O)NC(=Nc2ccccc2)NC1=O	i	nt	i	i	i
CCOc1ccc(C2C=C(c3ccc(F)cc3)Nc3ncnn32)cc1 (stereo not given)	i	nt	12µM	i	i
CCN(CC)C(=O)c1sc2c(c1C)c(=O)n(-c1ccc(Cl)c(Cl)c1)c(=O)n2CC(=O)Nc1cccc(OC)c1	nt	nt	nt	i	i
CCN1CCN(c2cc(C)c3cc(NC(=O)c4cccs4)ccc3n2)CC1	i	?	2.1µM	i	i
O=C(NCCc1ccc(C(F)(F)F)cc1)C1CCC(=O)N(CCCN2CCCC2=O)C1 (stereo not given)	i	15µM	i	nt	nt
CC(C)c1c(C(=O)NCc2ccccn2)cnn1-c1nccc(-c2ccccc2F)n1	nt	nt	nt	i	i
Clc1ccc2c(N/N=C/c3ccc(Br)cc3)ccnc2c1	i[11.6 µM]	1.5µM	0.33µM	?	?
CC(=O)Nc1ccc(Nc2nc3ccc(Cl)cc3n3cnnc23)cc1	nt	nt	nt	i	i
Cc1cccc(C)c1OCC(O)CN1CCN(c2ccccn2)CC1 (stereo not given)	i	i	i	i	i
COc1ccc(C(C)NC(=O)CN(c2cc(OC)ccc2OC)S(=O)(=O)c2ccccc2)cc1 (stereo not given)	nt	nt	nt	i	i
Cc1cc(C)cc(NC(=O)c2cc3c(=O)n(Cc4ccco4)ccc3nc2C)c1	nt	nt	nt	i	i
COC(=O)C1=C(C)NC2=C(C(=O)CCC2)C1c1cn(Cc2ccc(Cl)cc2Cl)nc1-c1ccccc1 (stereo not given)	i	1.9µM	2.6µM	i	i
CCOC(=O)c1cn(CC)c2cc(N3CCN(C)CC3)c(F)cc2c1=O	i	?	12µM	nt	nt
CN(C)c1ccc(CNC(=O)Cn2ccc3cc(S(=O)(=O)N4CCCCCC4)ccc32)cc1	nt	nt	nt	i	i
CCOc1ccc(-c2nc(CSCC(=O)NC3CCN(Cc4ccccc4)CC3)c(C)o2)cc1	i	nt	nt	?	?
Cc1nn(-c2ccc(Br)cc2)c(=O)c2ccccc12	i	i	i	i	i
CN(C)c1ccc(CN(C(=O)c2ccccc2Br)C2CCS(=O)(=O)C2)cc1 (stereo not given)	i	13µM	i	nt	nt
CCOc1ccc(CCNC(=O)COC(=O)c2nn(C)c(=O)c3ccccc23)cc1OCC	i	i	2.94µM	i	i
CN(Cc1ccco1)c1nc(-c2cccc(C#N)c2)nc2ccccc12	nt	nt	nt	i	i
Cc1oc(-c2ccc(Cl)cc2)nc1CSCC(=O)NC1CCN(Cc2ccccc2)CC1	i	15µM	i	i	i
SMILES	AMA1 RON2 block	Pf growth 96h	Pf growth 48h	VACV Venus inh	VACV mCherry inh
Cc1ccc(C(C)CCN2CCOc3ccc(CN4CCOCC4)cc3C2)o1 (stereo not given)	nt	nt	nt	i	i
CCCC(c1nnnn1Cc1ccco1)N1CCN(c2cc(Cl)ccc2C)CC1 (stereo not given)	?	i	10µM	i	i
CN(C)CC(CCC(CN(C)C)C(O)(c1ccccc1)c1ccccc1)C(O)(c1ccccc1)c1ccccc1 (stereo not given)	i	1.9µM	1.9µM	i	?
C[n+]1cn(CC(O)COCc2ccccc2)c2ccccc21 (stereo not given)	i	4.7µM	?	i	i
CCOc1ccccc1NC(=O)CN1Cc2ccccc2C1=O	nt	nt	nt	i	i
Cc1cc(C)cc(N2C(=O)NC(=O)/C(=C\c3cccn3-c3ccccc3)C2=O)c1	i	?	i	14µM	?
Cc1ccccc1NC(=O)CCC(=O)N/N=C/c1cc([N+](=O)[O-])ccc1O	i	?	?	i	i
O=C(CSCc1c(F)cccc1Cl)NCc1ccco1	i	i	?	i	i
COc1ccc(N2CC(NC(=O)c3cc4ccccc4o3)CC2=O)cc1 (stereo not given)	nt	nt	nt	i	i
COc1ccc(C(=O)c2coc3ccc(O)c(CN4CCCCC4)c23)cc1	i	i	7.38µM	i	i
CC1(C)CC(=O)C=C(NNC(=O)C2CCCCC2)C1	i	i	i	i	i
NC(=O)c1cc(S(=O)(=O)NCC2CCC(C(=O)Nc3ccc(Cl)cc3)CC2)cs1 (stereo not given)	nt	nt	nt	i	i
